Sampled rows, rich in hits. Any-hit rate of the full collection: about 19%.
TDP1 cell noCPT: qHTS for Inhibitors of human tyrosyl-DNA phosphodiesterase 1 (TDP1): qHTS in cells in absence of CPT | DT40 Tdp1-/- hTDP1 cells, no CPT, ATP luminescence, 48 h | Potency, µM (highest dose often 46.2 µM), without a hit: at the top dose activity change, negative = growth inhibition, actives largely listed as inhibitors | actives 15% (n = 420,000) | AID 686978, 2013; further: potency means the concentration at half of the fitted maximal effect; nearly all actives have a fitted effect of over 55% in size
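Luminescent ATP content (CellTiter-Glo) served as the growth readout. Knockout chicken DT40 cells expressing human TDP1 were exposed to compounds without camptothecin for a minimum 48 hr at 37 °C.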
TDP1 cell CPT: DT40-hTDP1 cell growth loss with CPT; chicken DT40 Tdp1-/-;hTDP1 cells + 20 nM CPT, ATP luminescence, 48 h; Potency, µM (titrated, usually from 46.2 µM), without a hit: top-dose activity change, negative = growth inhibition, most hits filed as inhibitors; actives 12% (n = 420,000); AID 686979; further: potency means the concentration at half of the fitted maximal effect; nearly all actives have a fitted effect of over 55% in size
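Chicken DT40 Tdp1-/- cells stably complemented with human TDP1 were seeded at 400 cells/well in medium containing 20 nM camptothecin, exposed to pin-transferred compounds, and grown at 37 °C for at least 48 hr. Viability was read as ATP luminescence.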
HT1080-NT tox: kills 2HG-producing HT-1080-NT fibrosarcoma cells; actives 1.6% (n = 360,000); AID 686970; HT-1080-NT fibrosarcoma viability, CellTiter-Glo ATP luminescence, 48 h; Potency, µM (titrated, usually from 46.1 µM), without a hit: at the highest dose activity, negative = less viability, most hits filed as cytotoxic;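 further: NT is the 2HG producing partner of a matched IDH1 knockdown line; potency means the concentration at half of the fitted maximal effect; 0% = DMSO-treated cells and -100% = media-only wells without cells; nearly all actives have a fitted effect of over 55% in size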
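Compounds were tested in concentration-response format on HT-1080-NT cells for 48 hours at 37 degrees C. Cell viability came from CellTiter-Glo luminescence; curves were classified by r2, response magnitude and activity.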
uPA surface inh: cell surface uPA generation inhibition; Potency, µM (titrated, usually from 38.3 µM), for the others: at the highest dose activity change, negative = inhibition, most hits filed as inhibitors; actives 0.31% (n = 330,000); cell surface uPA generation assay, qHTS; active means well fitted inhibition curve with a large enough effect; inconclusive means small, poorly fitted or top-dose-only effect; inactive means no such curve, though single readings can be large or run the other way; tested in mouse RAW 264.7 cells; further: potency means the concentration at half of the fitted maximal effect; nearly all actives have a fitted effect of over 55% in size
HT1080 IDH1KD tx: toxicity to HT-1080 IDH1 knockdown cells (counter line). HT-1080 IDH1 knockdown viability, ATP luminescence, 48 h. Potency, µM (series often up to 46.1 µM), for inactives: top-dose activity, negative = toxicity, most hits filed as cytotoxic. actives 2% (n = 360,000). AID 686971;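 further: potency means the concentration at half of the fitted maximal effect; 0% = DMSO wells and -100% = cell-free medium wells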
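After a 2 h attachment period, IDH1KD HT-1080 cells took pin-transferred compound for 48 h at 37 °C; ATP-based luminescence after 10 min room-temperature reagent incubation reported viability.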
IL1B secr inh: inhibitors of inflammasome signaling (IL-1 beta secretion); THP-1 LPS/ATP IL-1B secretion, AlphaLISA, 16 h; stronger effect = lower value; activity change, % at 57.5 µM; actives 4.7% (n = 360,000); AID 743279; in the data active means activity change below about -50%; inconclusive means mostly about -30% to -49%
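Secreted IL-1B measured by AlphaLISA bead assay after 16 h compound exposure of THP-1 cells; compounds (final up to 57.5 uM) added 1 h before LPS (250 ng/mL) and ATP (1.25 mM) stimulation; lower signal means less secretion.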
The depositor's hits bear a star. Unless noted, the call rests on the fitted dose curve; in most records, active means well fitted curve in the direction sought with a large enough effect; inconclusive means small, poorly fitted or top-dose-only effect, or another doubt; inactive means no such curve, though single readings can be large; an effect the other way counts as inactive or inconclusive. Unless noted, on the % scale 0 is the no-effect control and ±100 the full control effect.

Screening COc1cccc(NC(=O)Cn2c(=O)n(Cc3ccc(C(=O)NCc4ccc5c(c4)OCO5)cc3)c(=O)c3ccccc32)c1 returned TDP1 cell noCPT -16.9% and TDP1 cell CPT -8.1%.
Screening CCN1C(=O)c2cccc3c(NC(=O)c4cccc(N5C(=O)CCC5=O)c4)ccc1c23 returned TDP1 cell noCPT -25.0%, TDP1 cell CPT -20.9%, HT1080-NT tox 18.3%, uPA surface inh 1.4%, HT1080 IDH1KD tx 3.0% and IL1B secr inh 31.3.
For Nc1nnc(-c2ccc([N+](=O)[O-])o2)s1 the results were TDP1 cell noCPT 9.2µM*, TDP1 cell CPT 18.4µM*, HT1080-NT tox 23.1µM*, uPA surface inh -14.8%, HT1080 IDH1KD tx -18.3% and IL1B secr inh 2.4.
`CCOC(=O)c1c(CN(C)C)n(-c2ccc(C)cc2)c2cc(Br)c(O)cc12` gave TDP1 cell noCPT inconclusive, TDP1 cell CPT inconclusive, HT1080-NT tox -8.6%, uPA surface inh -16.0%, HT1080 IDH1KD tx -19.4% and IL1B secr inh -63.5*.
COc1ccc(OC)c(-c2nn(-c3ccccc3)cc2C(=O)N2CCc3ccccc3C2)c1 was read as TDP1 cell noCPT inconclusive, TDP1 cell CPT inconclusive, HT1080-NT tox -18.4%, uPA surface inh 10.7%, HT1080 IDH1KD tx inconclusive and IL1B secr inh inconclusive.
Screening Cc1cccc(NC(=S)N(CCN2CCOCC2)Cc2cc3cc4c(cc3[nH]c2=O)OCO4)c1 returned TDP1 cell noCPT inconclusive, TDP1 cell CPT -4.1%, HT1080-NT tox -2.0%, uPA surface inh -4.5%, HT1080 IDH1KD tx -0.3% and IL1B secr inh -7.6.
Screening CC(C)C[C@H]1CNC(=S)N1C[C@H]1CCCN1C[C@H](Cc1ccccc1)N1C[C@H](CC(C)C)N(CCc2ccccc2)C1=S returned TDP1 cell noCPT 16.4µM*, TDP1 cell CPT 13µM*, HT1080-NT tox -2.6%, HT1080 IDH1KD tx -1.5% and IL1B secr inh 3.4.
`Cc1ccccc1Cn1cc(S(=O)(=O)c2ccc(Cl)cc2)c(=O)c2cc3c(cc21)OCO3` gave TDP1 cell noCPT inconclusive and TDP1 cell CPT -14.6%.
`C=CCn1c(SCc2ccc(Cl)cc2)nc2c1c(=O)[nH]c(=O)n2C` gave TDP1 cell noCPT 20.6µM*, TDP1 cell CPT inconclusive, HT1080-NT tox -27.7%, uPA surface inh -5.0%, HT1080 IDH1KD tx -3.3% and IL1B secr inh 2.6.
Cc1c(-c2ccccc2)c(-c2ccc(OCCN(C)C)cc2)n2ccccc12 was read as TDP1 cell noCPT inconclusive, TDP1 cell CPT inconclusive, HT1080-NT tox -7.4%, uPA surface inh 8.8%, HT1080 IDH1KD tx -20.2% and IL1B secr inh -58.9*.
For Cc1ccc(S(=O)(=O)N2CCN(C)CC2)c(C)c1 the results were TDP1 cell noCPT -7.1%, TDP1 cell CPT -3.3%, HT1080-NT tox -3.3%, HT1080 IDH1KD tx 4.3% and IL1B secr inh 1.9.
CCOC(=O)c1nc(N2CCN(c3ccc(F)cc3)CC2)c2c(C)noc2n1 was read as TDP1 cell noCPT -13.4% and TDP1 cell CPT -23.3%.
For Cc1nn2cnnc2c(C)c1Cc1ccc(Cl)cc1 the results were TDP1 cell noCPT inconclusive, TDP1 cell CPT inconclusive, HT1080-NT tox -1.1%, uPA surface inh 0.6%, HT1080 IDH1KD tx 0.0% and IL1B secr inh 0.8.
Screening CCc1ccc(N2CC(C(=O)N3CCN(S(=O)(=O)c4cccc(F)c4)CC3)CC2=O)cc1 (configuration not stated) returned TDP1 cell noCPT inconclusive, TDP1 cell CPT inconclusive, HT1080-NT tox -6.0%, HT1080 IDH1KD tx -2.6% and IL1B secr inh -28.7.
`COCC(=O)O[C@]1(CCN(C)CCCc2nc3ccccc3[nH]2)CCc2cc(F)ccc2[C@@H]1C(C)C` gave TDP1 cell noCPT 16.4µM*, TDP1 cell CPT 20.6µM*, HT1080-NT tox inconclusive, uPA surface inh inconclusive, HT1080 IDH1KD tx inconclusive and IL1B secr inh -25.3.
COC(C(=O)Nc1ccnn1C1CCN(Cc2ccccn2)CC1)c1ccccc1 (configuration not stated) was read as TDP1 cell noCPT -23.6%, TDP1 cell CPT 1.3%, HT1080-NT tox 5.3%, uPA surface inh 2.4%, HT1080 IDH1KD tx 5.8% and IL1B secr inh 2.7.
CCN(Cc1ccccc1)C(=O)CN1C(=O)COc2ccc(S(=O)(=O)N(CC)CC)cc21 was read as TDP1 cell noCPT inconclusive and TDP1 cell CPT 23.1µM*.
Screening Cc1ccc(NC(=O)Cn2nc(C(=O)O)c3ccccc3c2=O)cc1S(=O)(=O)N1CCCCCC1 returned TDP1 cell noCPT inconclusive, TDP1 cell CPT inconclusive, HT1080-NT tox 4.1%, uPA surface inh -2.8%, HT1080 IDH1KD tx 8.4% and IL1B secr inh 0.0.
Screening Cn1c(=O)[nH]c(=O)c2c1nc(SCC(O)CCl)n2Cc1ccccc1 (configuration not stated) returned TDP1 cell noCPT inconclusive, TDP1 cell CPT 11.6µM*, HT1080-NT tox -9.1%, uPA surface inh inconclusive, HT1080 IDH1KD tx -11.2% and IL1B secr inh 11.5.
Screening O=C(CCl)N=c1sccn1Cc1cccc2ccccc12 returned TDP1 cell noCPT 2.59µM*, TDP1 cell CPT 4.61µM*, HT1080-NT tox inconclusive, uPA surface inh 0.224µM*, HT1080 IDH1KD tx 18.4µM* and IL1B secr inh -101.8*.
Screening O=C1C=C(c2cccc(Br)c2)C[C@@H](c2ccc3c(c2)OCO3)C1 returned TDP1 cell noCPT 23.1µM*, TDP1 cell CPT inconclusive, HT1080-NT tox 0.6%, uPA surface inh -3.3%, HT1080 IDH1KD tx -7.5% and IL1B secr inh -4.1.
COc1cc(C(=O)N2CCCC(c3cc(C(=O)NCc4ccc(F)cc4)no3)C2)cc(OC)c1C (configuration not stated) was read as TDP1 cell noCPT inconclusive, TDP1 cell CPT 23.1µM*, HT1080-NT tox -13.8%, HT1080 IDH1KD tx inconclusive and IL1B secr inh -27.0.
Screening CC(=O)NC(c1ccccc1)c1nc(-c2cc3ccccc3o2)cs1 (configuration not stated) returned TDP1 cell noCPT inconclusive, TDP1 cell CPT 23.1µM*, HT1080-NT tox inconclusive, HT1080 IDH1KD tx -16.9% and IL1B secr inh 12.3.
Cc1nn(-c2ccccc2)c(C)c1/C=N/Nc1nc2ccccc2[nH]1 was read as TDP1 cell noCPT 23.1µM*, TDP1 cell CPT 18.4µM*, HT1080-NT tox inconclusive, uPA surface inh -15.3%, HT1080 IDH1KD tx 18.4µM* and IL1B secr inh -88.2*.
Screening Cc1[nH]n2c(=O)c3c(nc2c1-c1ccc(F)cc1)CCCC3 returned TDP1 cell noCPT inconclusive, TDP1 cell CPT 16.4µM*, HT1080-NT tox 9.5%, uPA surface inh 1.0%, HT1080 IDH1KD tx -8.6% and IL1B secr inh 8.1.
Screening Cc1ccc(N2CC(NC(=O)c3cc4ccccc4o3)CC2=O)cc1C (configuration not stated) returned TDP1 cell noCPT -20.4% and TDP1 cell CPT -26.8%.

Bioassay records as filed in PubChem BioAssay.
